Data: PubChem BioAssay AID2358 (The Scripps Research Institute Molecular Screening Center, 2010)
Screen size: about 1,900 compounds; about 1,000 (53%) were called active. So high a share suggests a set chosen from earlier hits. Not all results are given here. Unmarked numbers belong to inactive results.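 How the source made its calls: active means mean PP1 inhibition above a set limit taken from the earlier primary screen (cut at about 15% in these data); inactive means the rest.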

target: Serine/threonine-protein phosphatase PP1-alpha catalytic subunit (Homo sapiens) (UniProt P62136); test: PP1 phosphatase inhibitors, confirmation, biochemical, fluorescence, OMFP substrate, triplicate (AID 2358); conditions: purified PP1alpha, at 6.7 µM, stronger effect = higher value
Sequence (P62136 whole entry, looked up): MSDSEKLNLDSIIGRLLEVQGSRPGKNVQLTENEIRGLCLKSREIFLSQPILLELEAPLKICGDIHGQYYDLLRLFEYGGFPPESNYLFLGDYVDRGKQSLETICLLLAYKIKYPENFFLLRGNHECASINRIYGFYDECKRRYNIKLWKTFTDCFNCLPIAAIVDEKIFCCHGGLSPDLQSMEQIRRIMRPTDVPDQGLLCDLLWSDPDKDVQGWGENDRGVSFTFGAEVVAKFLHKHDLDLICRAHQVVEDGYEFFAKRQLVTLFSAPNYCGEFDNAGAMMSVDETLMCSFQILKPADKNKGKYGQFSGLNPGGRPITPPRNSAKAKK

Row | SMILES | inhibition
1 | O=C(COC(=O)c1ccc(Oc2ccccc2)cc1)Nc1nnc(-c2ccccc2)o1 | 16.8% (active)
2 | O=C(Nc1nnc(-c2ccccc2)o1)c1cc(-c2cccs2)nc2ccccc12 | 28.1% (active)
3 | OCCCN1c2ccccc2Nc2nnc(-c3ccccc3)cc21 | 27.3% (active)
4 | COc1ccccc1/C=N\Nc1cc(C)nc(-n2nc(C)cc2C)n1 | 44.3% (active)
5 | Cc1ccc(OCC(=O)Nc2ccc(-c3nnc(-c4ccco4)o3)cc2)cc1 | 25.6% (active)
6 | CSc1ccc(/C=N\NC(=O)COc2ccc(Cl)cc2Br)cc1 | -1.13%
7 | CCNS(=O)(=O)c1ccc(NC(=O)Nc2cccc(C(F)(F)F)c2)cc1 | 4.33%
8 | NC(N)=N/N=C/c1ccc(OCc2ccc(Cl)cc2Cl)cc1 | 17.3% (active)
9 | COc1ccc(-c2nn(-c3ccccc3)cc2/C=C2/SC(=S)N(CCCC(=O)O)C2=O)c(C)c1 | 29.4% (active)
10 | COCCCNC(=O)C1CC(=O)N(c2ccc(C)cc2)C1 (stereo not given) | -1.39%
11 | Oc1ccc(C2Nc3cccc4cccc(c34)N2)cc1 | 0.4%
12 | Cc1nc2c(C(=O)NCc3ccc4c(c3)OCO4)c[nH]n2c(=O)c1Cc1ccccc1F | 32.2% (active)
13 | Cc1ccccc1S(=O)(=O)N1[C@@H](c2cccc(Cl)c2)C(C(=O)O)=CC[C@H]1c1ccc(Cl)cc1 | 15.6% (active)
14 | CCCOc1ccc(C2C(C(=O)c3ccc(C)o3)=C(O)C(=O)N2CCCn2ccnc2)cc1 (stereo not given) | 37.2% (active)
15 | O=C(Nc1ccc(S(=O)(=O)Nc2nccs2)cc1)c1cc(-c2ccncc2)nc2ccccc12 | 12.1%
16 | CC(=O)c1ccc(N2CCN(S(=O)(=O)c3ccc4c(c3)CC(=O)N4C)CC2)cc1 | 7.42%
17 | O=C1C2N=NN(CC(=O)N3N=C(c4cccc5ccccc45)CC3c3ccccc3)C2C(=O)N1c1ccccc1 (stereo not given) | 24.2% (active)
18 | O=C1c2cccc(OCC(=O)N3N=C(c4cccs4)CC3c3ccc(F)cc3)c2CCN1Cc1ccccc1 (stereo not given) | 13.1%
19 | Cc1ccc(NC(=O)COc2ccc(/C=C3/NC(=O)NC3=O)cc2)cc1 | 16.6% (active)
20 | O=C(N/N=C/c1cc([N+](=O)[O-])ccc1O)/C(=C\c1cccs1)NC(=O)c1ccccc1 | 30.9% (active)
21 | O=C(/C=C/c1ccc(F)cc1)NC(=S)NNC(=O)c1cccnc1 | 14.7%
22 | c1ccc(-c2nccc(-c3ccc(-n4cnc5ccccc54)cc3)n2)nc1 | 65.5% (active)
23 | C#CCOCCOCCOCCNc1nc(N2CCN(C(=O)CCCCCCCCCCNC(=O)[C@H](CCCCN)n3cc(C)nn3)CC2)nc(N2CCN(C(=O)CCCCCCCCCCNC(=O)[C@H](CO)n3cc(CCCSC)nn3)CC2)n1 | 41.8% (active)

Row | SMILES | inhibition
24 | Cc1ccc(-n2nc3ccc(NC(=O)/C=C/c4ccco4)cc3n2)cc1C | 14.7%
25 | COC(=O)Cc1cc(=O)n(-c2nc3ccccc3s2)[nH]1 | 0.62%
26 | Cc1ccc(N2C(=O)C3N=NN(CC(=O)N4N=C(c5cccc6ccccc56)CC4c4ccccc4)C3C2=O)cc1 (stereo not given) | 12.9%
27 | C#CCOCCOCCOCCNc1nc(N2CCN(C(=O)CCCCCCCCCCNC(=O)Cn3cc(CCCCCN)nn3)CC2)nc(N2CCN(C(=O)CCCCCCCCCCNC(=O)[C@H](CO)n3cc(CCCSC)nn3)CC2)n1 | 50.9% (active)
28 | COc1ccc(NC(=O)C2C3CCC(O3)C2C(=O)O)cc1OC (stereo not given) | 18.6% (active)
29 | O=C(Nc1nc(-c2ccco2)c(-c2ccco2)s1)c1ccco1 | 2.84%
30 | OCCNc1nc(Nc2ccc(Cl)c(Cl)c2)nc2ccccc12 | -0.84%
31 | C/C(CC(O)(/C=N/O)c1ccccc1)=N\O (stereo not given) | -3.06%
32 | Cc1ccc(-c2cc(C(=O)N/N=C/C=C/c3ccco3)c3ccccc3n2)cc1C | 9.2%
33 | COc1ccccc1NC(=O)CSc1nc2sc3c(c2c(=O)n1-c1ccccc1)CCN(C)C3 | 10.6%
34 | C=CCn1c(=S)[nH]c2scc(-c3ccco3)c2c1=O | 7.08%
35 | Cc1cc(-c2csc(N)n2)c(C)n1-c1ccccc1 | 10.2%
36 | Cc1ccc2cc(CCNC(=O)c3c(-c4ccccc4Cl)noc3C)c(=O)[nH]c2c1 | -1.41%
37 | Cc1ccc2nc(N3C(=O)C(O)=C(C(=O)c4ccco4)C3c3cccc(O)c3)sc2c1 (stereo not given) | 20.8% (active)
38 | CC1CCCCN1S(=O)(=O)c1ccc(C(=O)Nc2nnc(-c3cccs3)o2)cc1 (stereo not given) | 23.2% (active)
39 | O=[N+]([O-])/C=C/c1ccc2c(ccn2Cc2ccccc2)c1 | 13.8%
40 | C=CCn1c(=NC(=O)c2ccc(S(=O)(=O)N3CCCC3)cc2)sc2cc(NC(C)=O)ccc21 | 23.1% (active)
41 | Oc1c(Cl)cc(Cl)c(Cl)c1Cc1c(O)c(Cl)cc(Cl)c1Cl | 22.2% (active)
42 | CCCCCCCCCCOC(=O)Cn1c(COc2ccc(C)cc2)[n+](C)c2ccccc21 | 12.8%
43 | C/C(=N\c1nc2ccccc2n1C)c1cc(Cl)ccc1O | -7.49%
44 | CCC(=C/c1sc2ccc3ccccc3c2[n+]1C)/C=C1\Sc2ccc3ccccc3c2N1C | 62.5% (active)
45 | CC(C)(C)Nc1nc(-c2ccccn2)nc2ccccc12 | 7.11%
46 | N=c1n(Cc2ccc(Cl)cc2)c2ccccc2n1CC(O)c1ccco1 (stereo not given) | -2.68%

Row | SMILES | inhibition
47 | Nc1ccc2nc3c(=O)[nH]c(=S)[nH]c3nc2c1 | 34% (active)
48 | Cc1ccc(-c2nn(-c3ccccc3)cc2/C=C2\SC(=S)N(CCCCCC(=O)O)C2=O)o1 | 19.6% (active)
49 | O=C(Nc1cccc(-c2nc3ccccc3[nH]2)c1)c1ccc(C(=O)Nc2cccc(-c3nc4ccccc4[nH]3)c2)cc1 | 2.51%
50 | CCn1c(SCC(=O)Nc2cc(C)ccc2C)nnc1-c1cnccn1 | -2.85%
51 | COc1ccc(C2C(C(C)=O)=C(O)C(=O)N2CCc2c[nH]c3ccccc23)cc1 (stereo not given) | 11.8%
52 | O=C1C(=O)N(CC2COc3ccccc3O2)c2ccccc21 (stereo not given) | 1.9%
53 | Cc1ccc(C)c(Cn2nnc3c(=O)[nH]c(C(=O)Nc4ccc(F)cc4)nc32)c1 | 20.8% (active)
54 | CN(C(=O)CN(CCO)CC(=O)N(C)C(C)(C)Cc1ccccc1)C(C)(C)Cc1ccccc1 | -9.33%
55 | C=CCN(CC=C)S(=O)(=O)c1ccc(C(=O)Nc2nc3c(s2)CCc2ccccc2-3)cc1 | 27.9% (active)
56 | Clc1ccc2c(c1)C1=C(C(c3ccncc3)O2)C(c2ccc(Br)cc2)n2ncnc2N1 (stereo not given) | 18.4% (active)
57 | CCOc1ccc(/C=C/C(=O)OCC(=O)c2ccccc2OC)cc1OC | 0.75%
58 | Cc1cc(N2C(=O)C(O)=C(C(=O)c3ccc(C)o3)C2c2ccc(OCc3ccccc3)cc2)no1 (stereo not given) | 32.6% (active)
59 | O=[N+]([O-])c1ccccc1/C=N/n1c(COc2ccccc2)n[nH]c1=S | -1.61%
60 | CN1CCN(CCCNC(=O)c2ccc(/C=C3\Oc4ccccc4N(Cc4ccc(Cl)cc4)C3=O)cc2)CC1 | 6.35%
61 | CCOc1ccc(NC(=O)c2ccc(NC(=O)COC(=O)c3ccc(NC(=O)CC#N)cc3)cc2)cc1 | 47.8% (active)
62 | Cc1ccc(CSCC2Nc3ccc(C(=O)N4CCN(c5ccc(F)cc5)CC4)cc3NC2=O)cc1 (stereo not given) | 22.6% (active)
63 | COc1ccc(-c2nn(-c3ccccc3)cc2/C=C\C(=O)Nc2ccc(C(=O)O)cc2)cc1 | 11%
64 | Cc1nc(/N=C(\N)NC(=O)NC2CCCCC2)nc2ccccc12 | 26.9% (active)
65 | Cc1ccc(Nc2nc(CSc3nnnn3-c3ccccc3)cc(=O)[nH]2)cc1 | 26% (active)
66 | N#Cc1c(-c2ccccc2)nc(SCc2cccc(C(F)(F)F)c2)[nH]c1=O | 14.1%
67 | Cc1ccc(NS(=O)(=O)c2ccc(N/N=C/c3ccccc3OCC(=O)O)c([N+](=O)[O-])c2)c(C)c1 | 16% (active)
68 | C#CCOCCOCCOCCNc1nc(N2CCN(C(=O)CCCCCCCCCCNC(=O)[C@H]([C@@H](C)CC)n3cc(CCCCN=C(N)N)nn3)CC2)nc(N2CCN(C(=O)CCCCCCCCCCNC(=O)[C@H](CO)n3cc(CCCSC)nn3)CC2)n1 | 42.5% (active)
69 | O=C(CSc1nnc(C2CC2)n1Cc1ccccc1)Nc1cccnc1Cl | -0.54%

Row | SMILES | inhibition
70 | Cc1ccc(-c2cc(C(=O)Nc3nn[nH]n3)c3ccccc3n2)c(C)c1 | 0.22%
71 | CN(C(=O)COC(=O)c1cc(-c2ccco2)nc2ccccc12)C1CCS(=O)(=O)C1 (stereo not given) | 20.3% (active)
72 | Oc1c(CN2CCN(c3ccc(F)cc3)CC2)cc(Cl)c2cccnc12 | 39.1% (active)
73 | CCCc1ccc(OCC(=O)NNC(=S)NC(=O)c2ccco2)cc1 | 14.1%
74 | Cc1cc(N/N=C\c2ccc(Br)cc2)nc(-n2nc(C)cc2C)n1 | 21.7% (active)
75 | CCCCCCCCCCOC(=O)Cn1c(COc2cccc(OC)c2)[n+](C)c2ccccc21 | 8.62%
76 | Cc1cccc(OCC(O)Cn2c(=N)n(CCN3CCOCC3)c3ccccc32)c1 (stereo not given) | -3.3%
77 | CC(C)OC(=O)c1cc(NC(=O)C2C3CCC(O3)C2C(=O)O)cc(C(=O)OC(C)C)c1 (stereo not given) | 5%
78 | CCCCn1c(SCc2ncc(-c3ccccc3)o2)nc2cc(S(N)(=O)=O)ccc21 | 11%
79 | O=C(N=C1SC2CS(=O)(=O)CC2N1c1cc(Cl)ccc1Cl)C1CC1 (stereo not given) | -1.43%
80 | Clc1ccc(-n2nnnc2-c2cnc(-c3ccccn3)nc2-c2cccs2)cc1 | 64.5% (active)
81 | COc1cc(C2C(C(=O)c3ccc(C)o3)=C(O)C(=O)N2CCc2ccccc2)ccc1O (stereo not given) | 27.1% (active)
82 | COc1cccc(/C=N/NC(=O)c2[nH]nc3c2CCc2ccccc2-3)c1O | 36% (active)
83 | COCCN(CCOC)S(=O)(=O)c1ccc(C(=O)Nc2nc3c(s2)CCc2ccccc2-3)cc1 | 34.5% (active)
84 | Cc1ccc(S(=O)(=O)N2[C@@H](c3cccc(Cl)c3)C(C(=O)O)=CC[C@H]2c2ccc(Cl)c(Cl)c2)cc1 | 18.2% (active)
85 | Oc1c(C(c2ccccn2)N2CCOCC2)ccc2cccnc12 (stereo not given) | 69.3% (active)
86 | COc1cnc(-c2ccccn2)nc1Oc1ccc(C(C)(C)C)cc1 | 32.3% (active)
87 | Cc1ccc(Cn2nnc3c(=O)[nH]c(C4CCN(S(=O)(=O)/C=C/c5ccccc5)CC4)nc32)cc1 | 20.5% (active)
88 | Cc1cc(Nc2ccccc2)n(C(=O)c2ccc(N)cc2)n1 | 2.75%
89 | C=C1c2c(Cl)ccc(O)c2C(O)=C2C(=O)[C@]3(O)C(O)=C(C(N)=O)C(=O)[C@@H](N(C)C)[C@@H]3[C@@H](O)C12 (stereo not given in full) | 7.26%
90 | CS(=O)(=O)c1ccc2c(c1)SC1=NC(=O)/C(=C/c3ccco3)C(=N)N12 | 7.76%
